Experimental data taken from PubChem BioAssay.
Active and inactive are the calls of the source.

Experiments:
[1] = system: Human papillomavirus type 1a protein E7 (residues 44-93); experiment: HPV1a E7 fragment binders on microarrays, primary screen, biochemical, small-molecule microarray, residues 44-93, 635 nm fluorescence (AID 1108); conditions: small-molecule microarray binding, fluorescence 635 nm; higher = more signal;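 further: E7 fragment applied at 1 µg/mL in TBST for 1 h at 4 C; score combines spot fluorescence with its signal to noise ratio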
[2] = modulators of HCV replicon luciferase signal, primary screen, HCV replication inhibitor project, Huh7 cells, luciferase reporter (AID 1109); conditions: 48 h, higher = more signal;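 further: huh7 hepatoma cells harbouring a luciferase neomycin HCV replicon reporter; luciferase luminescence as measure of HCV replicon replication; test concentration not given here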
[3] = biological target: Left-right determination factor 2 (Homo sapiens) (UniProt O00292); experiment: LEFTY2 binders on small-molecule microarrays, primary screen, biochemical, small-molecule microarray, 635 nm fluorescence scan (AID 1110); conditions: LEFTY2 binding, higher = more signal
[4] = biological target: Calmodulin-1 (Homo sapiens) (UniProt P0DP23); experiment: CALM1 binders on microarrays, EGTA buffer, profiling panel, biochemical, small-molecule microarray, Cy5-labelled CALM1 (AID 1111); conditions: Cy5-CALM1 binding fluorescence, higher = more signal;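 further: labelled calmodulin applied in Tris saline Tween buffer holding calcium plus EGTA and DTT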
[5] = biological target: Calmodulin-1 (Homo sapiens) (UniProt P0DP23); experiment: calcium-bound CALM1 binders on microarrays, profiling panel, artefact control for SMM control-protein annotation, biochemical, small-molecule microarray, Cy5-labelled CALM1, plus calcium (AID 1112); conditions: Cy5-CALM1 binding fluorescence, higher = more signal;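 further: score merges spot fluorescence with signal to noise from triplicate slides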
[6] = small-molecule microarray binders of probe aWnt5a, primary screen, biochemical, biotinylated probe, 635/667 nm fluorescence (AID 1113); conditions: higher = more signal;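 further: score merges 667 nm fluorescence intensity with signal-to-noise per printed feature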
[7] = small-molecule microarray binders of probe aShh, primary screen, biochemical, biotinylated probe, 635/667 nm fluorescence (AID 1114); conditions: higher = more signal;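 further: probe is biotin-labelled aShh protein from a stem cell growth factor screen; measures binding of labelled protein to compounds printed on the slide; score merges feature fluorescence at 667 nm with signal-to-noise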
[8] = small-molecule microarray binders of probe aNog, primary screen, biochemical, biotinylated probe, 635/667 nm fluorescence (AID 1115); conditions: higher = more signal;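 further: probe is biotinylated aNog protein used at 0.15 µg/mL for 1 h at 4 C; z-score combines 667 nm fluorescence of each spot with its signal to noise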
[9] = biological target: Torsin-1A-interacting protein 1 (Homo sapiens) (UniProt Q5JTV8); experiment: LAP1 binders from COS7 cell lysate, primary screen, small-molecule microarray, 635/667 nm fluorescence (AID 1116); conditions: COS7-hLAP1 lysate binding, 635 nm fluorescence, higher = more signal
[10] = biological target: Alpha-bungarotoxin (Bungarus multicinctus) (UniProt P60615); experiment: alpha-bungarotoxin binders on microarray, profiling panel, artefact control for SMM control protein annotation, biochemical, small-molecule microarray, Alexa647 label, 635/667 nm fluorescence (AID 1117); conditions: alpha-BTX-A647 binding fluorescence, higher = more signal
Albumin (Bos taurus) = Albumin (Bos taurus) (UniProt P02769); experiment: bovine serum albumin binders on microarray, profiling panel, artefact control for SMM control protein annotation, biochemical, small-molecule microarray, Alexa647 label, 635/667 nm fluorescence (AID 1118); conditions: BSA-A647 binding, fluorescence 635 nm, higher = more signal;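 further: score merges 667 nm emission intensity and signal-to-noise per printed compound spot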
[11] = small-molecule microarray binders of probe aXIP, primary screen, biochemical, NeuroSMM set, 635/667 nm fluorescence (AID 1119); conditions: higher = more signal, called active from +8 up or from −8 down;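 further: probe is the protein aXip251-270 applied at 1 µg/mL to compound-printed slides; binding of probe to printed compounds measured as 667 nm fluorescence plus signal to noise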
[12] = small-molecule binders of probe aNOTCH3, primary screen, biochemical, small-molecule microarray, 635/667 nm fluorescence (AID 1120); conditions: higher = more signal;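 further: probe is a biotin-tagged antibody raised against NOTCH3 rather than NOTCH3 protein; score merges spot fluorescence near 667 nm with spot signal to noise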
[13] = small-molecule binders of probe aNOTCH2, primary screen, biochemical, small-molecule microarray, 635/667 nm fluorescence (AID 1121); conditions: higher = more signal;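 further: score merges feature fluorescence read at 667 nm with its signal to noise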
[14] = biological target: Carbonic anhydrase 2 (Homo sapiens) (UniProt P00918); experiment: CAII small-molecule binders, profiling panel, biochemical, small-molecule microarray, Alexa647-labelled CAII (AID 1122); conditions: CAII-A647 binding fluorescence, higher = more signal
[15] = COS7 lysate on small-molecule microarray, probe aHis, 635 nm (AID 1123); conditions: COS7 cell lysate, fluorescence, higher = more signal;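 further: z-score combines 667nm fluorescence intensity with signal-to-noise per printed compound spot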
[16] = compound binding in COS7 lysate, probe aLAP1, primary screen, cell lysate, small-molecule microarray (AID 1124); conditions: probe aLAP1, fluorescence, higher = more signal;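 further: lysate comes from COS7 cells expressing LAP1 and is applied at 0.3 µg/mL; score merges spot fluorescence near 667 nm with signal-to-noise over triplicate slides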
Sam68 (KHDRBS1) = experiment: Sam68 small-molecule binders, primary screen, biochemical, small-molecule microarray, 635 nm fluorescence (AID 1125); conditions: small-molecule microarray binding, higher = more signal;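 further: score merges 667 nm channel intensity with signal to noise over triplicate slides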
[17] = system: Chordin-like protein 2 (CHRDL2); experiment: CHRDL2 small-molecule binders, primary screen, biochemical, small-molecule microarray, 635 nm fluorescence (AID 1126); conditions: small-molecule microarray binding, fluorescence 635 nm; higher = more signal;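 further: printed compound slides probed with Chrdl2 protein at 4 µg/mL for 1 h at 4 C; score merges 667 nm emission intensity with signal to noise over three replicate slides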
[18] = biological target: Concanavalin-A (Canavalia ensiformis) (UniProt P02866); experiment: ConA small-molecule binders, primary screen, artefact control for SMM control protein annotation, biochemical, small-molecule microarray, Alexa647 label, 635 nm (AID 1127); conditions: ConA-A647 binding fluorescence, higher = more signal;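 further: z combines 667 nm emission intensity with signal-to-noise across three replicate slides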
Chain of Concanavalin-A (Canavalia ensiformis) (P02866 whole entry, looked up): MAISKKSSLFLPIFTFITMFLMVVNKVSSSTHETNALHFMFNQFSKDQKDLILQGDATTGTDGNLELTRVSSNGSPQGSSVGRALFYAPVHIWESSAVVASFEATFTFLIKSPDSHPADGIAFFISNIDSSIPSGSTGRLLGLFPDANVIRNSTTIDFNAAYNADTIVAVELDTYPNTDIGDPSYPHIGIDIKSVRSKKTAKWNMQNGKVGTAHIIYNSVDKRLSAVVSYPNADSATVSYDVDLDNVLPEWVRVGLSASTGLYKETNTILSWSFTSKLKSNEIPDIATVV

Chain of Alpha-bungarotoxin (Bungarus multicinctus) (P60615 whole entry, looked up): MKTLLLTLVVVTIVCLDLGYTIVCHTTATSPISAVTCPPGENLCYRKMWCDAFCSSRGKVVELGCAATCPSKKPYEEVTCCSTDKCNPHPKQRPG
Chain of Left-right determination factor 2 (Homo sapiens) (O00292 whole entry, looked up): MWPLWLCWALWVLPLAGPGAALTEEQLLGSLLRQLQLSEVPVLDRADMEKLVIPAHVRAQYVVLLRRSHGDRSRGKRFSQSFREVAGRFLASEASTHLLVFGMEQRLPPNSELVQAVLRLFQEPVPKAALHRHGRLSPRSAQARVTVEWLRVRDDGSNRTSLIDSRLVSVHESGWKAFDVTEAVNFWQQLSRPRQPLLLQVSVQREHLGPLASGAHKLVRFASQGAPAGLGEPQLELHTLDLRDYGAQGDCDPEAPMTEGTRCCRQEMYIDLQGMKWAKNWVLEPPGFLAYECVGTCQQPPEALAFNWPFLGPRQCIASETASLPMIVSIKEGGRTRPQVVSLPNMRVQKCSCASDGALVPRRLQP
Chain of Torsin-1A-interacting protein 1 (Homo sapiens) (Q5JTV8 whole entry, looked up): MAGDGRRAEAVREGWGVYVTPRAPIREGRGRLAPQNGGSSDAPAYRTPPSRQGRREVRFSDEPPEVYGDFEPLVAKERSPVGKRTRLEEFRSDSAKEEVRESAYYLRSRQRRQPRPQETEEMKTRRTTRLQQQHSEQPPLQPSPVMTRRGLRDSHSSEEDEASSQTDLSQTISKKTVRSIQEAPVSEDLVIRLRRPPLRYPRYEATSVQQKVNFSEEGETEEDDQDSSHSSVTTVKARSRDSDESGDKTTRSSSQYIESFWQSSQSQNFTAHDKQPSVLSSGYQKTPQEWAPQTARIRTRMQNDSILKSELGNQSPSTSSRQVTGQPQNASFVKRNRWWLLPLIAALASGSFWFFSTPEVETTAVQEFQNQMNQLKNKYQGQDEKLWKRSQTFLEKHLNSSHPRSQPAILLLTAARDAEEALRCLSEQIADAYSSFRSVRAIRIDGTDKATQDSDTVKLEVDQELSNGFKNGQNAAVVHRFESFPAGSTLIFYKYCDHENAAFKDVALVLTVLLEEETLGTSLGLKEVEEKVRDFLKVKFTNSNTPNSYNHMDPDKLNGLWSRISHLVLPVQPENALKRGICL
Chain of Albumin (Bos taurus) (P02769 whole entry, looked up): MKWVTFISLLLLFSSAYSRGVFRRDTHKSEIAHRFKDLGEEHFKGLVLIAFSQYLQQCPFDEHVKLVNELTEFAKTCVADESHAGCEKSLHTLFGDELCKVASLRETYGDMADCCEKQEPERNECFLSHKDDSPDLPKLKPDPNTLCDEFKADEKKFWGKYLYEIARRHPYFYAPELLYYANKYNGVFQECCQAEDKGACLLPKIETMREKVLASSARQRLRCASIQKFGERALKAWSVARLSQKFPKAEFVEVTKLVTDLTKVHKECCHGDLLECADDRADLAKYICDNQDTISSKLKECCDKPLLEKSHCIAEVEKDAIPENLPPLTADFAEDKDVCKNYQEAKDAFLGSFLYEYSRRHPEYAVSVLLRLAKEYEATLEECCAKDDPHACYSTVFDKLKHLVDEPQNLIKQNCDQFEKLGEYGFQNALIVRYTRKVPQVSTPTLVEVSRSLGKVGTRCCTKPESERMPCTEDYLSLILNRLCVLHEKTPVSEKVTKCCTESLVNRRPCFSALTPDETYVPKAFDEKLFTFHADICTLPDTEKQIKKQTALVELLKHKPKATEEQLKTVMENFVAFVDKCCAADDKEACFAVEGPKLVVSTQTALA

SMILES | composite z-score [1] | z-score [2] | composite z-score [3] | composite z-score [4] | composite z-score [5] | composite z-score [6] | composite z-score [7] | composite z-score [8] | composite z-score [9] | composite z-score [10] | composite z-score (Albumin (Bos taurus)) | composite Z-score [11] | composite z-score [12] | composite z-score [13] | composite z-score [14] | composite z-score [15] | composite z-score [16] | composite z-score (Sam68 (KHDRBS1)) | composite z-score [17] | composite z-score [18]
CC1CC/C=C\[C@H]2OC34C=CCN(C(C)C)C(=O)[C@H]3N(CCCCCO)C(=O)[C@@H]4C2C(=O)O1 (stereo not given in full) | -0.806 | 0.205 | -2.15 | -0.329 | 0.446 | -0.178 | -0.206 | 0.179 | -0.753 | -1.36 | -1.51 | -0.362 (inactive) | -0.289 | -0.153 | 0.939 | -0.384 | 0.839 | -0.925 | -1.69 | -0.486
CC(C)(C)N1CC=CC23O[C@@H]4C=CCOC(=O)[C@@H]4[C@H]2C(=O)N(CCCO)[C@@H]3C1=O (stereo not given in full) | -0.62 | 0.104 | -2.12 | -1.03 | 0.392 | -0.232 | -0.297 | -0.425 | 0.412 | -2.03 | -1.37 | 0.701 (inactive) | -0.478 | -0.179 | 0.917 | 0.216 | -0.343 | -1.01 | -1.64 | -1.62
COC(=O)C1(Cc2ccccc2)C=C2C(=C(c3ccccc3)C(=O)C2C)CN1 (stereo not given) | -0.964 | -1.53 | -0.871 | 0.648 | 1.18 | 1.11 | 2.71 | 1.05 | 1.22 | 0.0329 | 0.544 | 0.257 (inactive) | 1.59 | 0.839 | 0.725 | 2.3 | 0.906 | -0.305 | 0.0887 | -1.56
C=CCNC(=O)[C@@H]1[C@H]2C(=O)O[C@H](c3ccccc3)[C@H](c3ccccc3)N2[C@H](c2ccc(OCCO)cc2)[C@@]12C(=O)N(C(=O)OCCOC)c1ccc(C#CC3=CCCCC3)cc12 | 1.34 | -1.68 | 0.509 | 1.66 | 0.283 | -0.0051 | 0.13 | -0.375 | 0.642 | 0.84 | 0.498 | 0.223 (inactive) | 0.144 | -0.0832 | 0.621 | 0.634 | 0.923 | 1.3 | 0.606 | 1.15
COC(=O)[C@@]1(Cc2ccccc2)[C@H]2c3cc(C(=O)N4CCCC4)[nH]c3C[C@H]2CN1C(=O)c1ccccc1 | -1.89 | -0.151 | -0.632 | 0.677 | 0.705 | 0.0913 | -0.243 | 1.1 | 1.96 | -0.243 | 0.5 | -0.37 (inactive) | 0.0203 | 0.111 | 0.722 | 3.51 | 0.341 | -1.81 | -0.782 | -1.15
COC(=O)[C@@]1(Cc2ccccc2)[C@H]2c3cc(C(=O)N4CCCC4)n(Cc4ccsc4Br)c3C[C@H]2CN1C(=O)c1ccccc1 | 1.45 | -2.73 | -0.505 | 1.6 | 1.17 | 0.332 | -0.0789 | 1.99 | 0.545 | 1.23 | 0.842 | -0.314 (inactive) | 0.485 | 0.244 | 0.555 | 2.45 | -0.0293 | 1.33 | -0.265 | 1.01
C=CCN1Cc2ccccc2C[C@@]2(N=C(c3ccc(OCCCO)cc3)O[C@H]2c2ccccc2)C1=O | 1.46 | -3.08 | 0.473 | 2.97 | -0.398 | 0.0873 | 0.19 | -0.179 | 1.2 | 1.15 | 0.247 | 0.667 (inactive) | 0.106 | -0.0148 | 0.577 | 3.06 | 0.326 | 1.3 | 0.185 | 1.14
C=CCN1C(=O)[C@@]2(CCC(=O)OC(C)(C)C)N=C(c3ccc(OCCCO)cc3)O[C@H]2c2ccccc21 | 1.36 | -2.97 | 0.224 | 1.47 | 0.516 | 0.065 | 0.0048 | -0.226 | 0.144 | 0.916 | 0.71 | 0.0873 (inactive) | 0.108 | 0.0484 | 0.654 | 1.33 | 0.0616 | 0.817 | 0.145 | 1.16
CCCCN1CC=CC23O[C@@H]4C=CCOC(=O)[C@@H]4[C@H]2C(=O)N(C(C)CO)[C@@H]3C1=O (stereo not given in full) | -1.31 | -0.748 | -1.29 | -0.397 | 0.5 | -0.169 | -0.209 | 0.26 | -0.194 | -0.714 | -1.04 | -0.527 (inactive) | -0.154 | -0.118 | 0.904 | -0.819 | -0.0435 | -1.6 | -1.98 | -1.33
COCCCNC(=O)[C@]1(CCC(=O)OC(C)(C)C)N=C(c2ccc(OCCCO)cc2)O[C@@H]1c1ccccc1 | 1.49 | -0.151 | -0.737 | 1.59 | 1 | -0.0203 | -0.0248 | -0.0076 | 1.49 | 1.6 | 0.968 | 0.977 (inactive) | 0.246 | 0.221 | 0.871 | 3.17 | 0.62 | 0.881 | -0.0833 | -0.354
COCC(=C=CC[C@H](O)c1cccc(OCCO)c1)C[C@H](O)c1ccccn1 | 0.0462 | -0.0093 | -0.0587 | -0.319 | -0.621 | 0.0151 | 0.0952 | 0.167 | 1.68 | 1.26 | 0.0722 | -0.0402 (inactive) | -0.004 | -0.145 | 0.778 | 3.79 | 0.369 | 0.52 | -0.0575 | 0.102
